The values that follow come from PubChem BioAssay AID1992 (Sanford-Burnham Center for Chemical Genomics, 2009).

Hit rate of the full screen: of about 50,000 compounds, about 350 (0.7%) were called active. Only a selection was taken, and actives are over-represented in it overall. A number with no mark means an inactive call. Rule as the data show it: active = inhibition above about 60%; inactive = the rest.

A word on the inhibition: it is the change of the read-out against control, counted positive when it falls.

Sequence of Dual specificity protein phosphatase 3 (Homo sapiens) (P51452 whole entry, looked up): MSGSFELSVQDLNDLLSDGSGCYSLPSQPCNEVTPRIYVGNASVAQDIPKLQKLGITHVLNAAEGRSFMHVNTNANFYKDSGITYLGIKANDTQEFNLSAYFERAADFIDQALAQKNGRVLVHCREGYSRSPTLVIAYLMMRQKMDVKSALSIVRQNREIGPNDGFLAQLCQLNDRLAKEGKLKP

The assay has as its target Dual specificity protein phosphatase 3 (Homo sapiens) (UniProt P51452). The assay can be described thus: human DUSP3 activity blockers – biochemical, colorimetric, HTS, primary screen (AID 1992). The note with it: recombinant VHR phosphatase, colorimetric substrate read-out; at 20 µM; hits give high values.
As for `Cc1cc(C)c(NS(=O)(=O)c2ccc3ccccc3c2)c(C)c1`, the inhibition is -0.6%.

As to `Cc1ccc(C(=O)NCCNc2ccc([N+](=O)[O-])cc2Cl)cc1`, the inhibition is -20.4%.

`CCOC(=O)c1c(NC(=O)Cc2ccc(Cl)cc2)sc(C(=O)Nc2ccccc2OC)c1C`: the inhibition was 103% (active).

As for `Cc1ncc(C[n+]2csc3ccccc32)c(N)n1`, the inhibition was 23.5%.

Consider `Cc1nc2cc(S(N)(=O)=O)ccc2n1-c1ccccc1`, for which the inhibition was 0.2%.

Consider `Cc1cc(Cl)ccc1NC1=CC(=O)CC(c2ccccc2)C1` (configuration not stated), for which the inhibition was -7.1%.

For `O=C(Nc1cccc2ccccc12)c1ccc(-c2ccccc2)cc1`, the inhibition was -1.1%.

Turning to `CC(C)(C)c1cc(N2C(=O)C(=O)/C(=C(\O)c3ccccc3)C2c2cccc([N+](=O)[O-])c2)no1` (configuration not stated), the inhibition is 10.1%.

For `CSc1nc(SC)c2c3c(sc2n1)COC(C)(C)C3`, the inhibition is 4.5%.

In the case of `Nc1nnc(CCC(=O)c2ccccc2)s1`, the inhibition was 78.1% (active).

On to `CC1=C(C(=O)OCc2ccccc2)C(c2ccc(C(F)(F)F)cc2)CC(=O)N1` (configuration not stated), for which the inhibition is 8.1%.

In the case of `COc1ccc(N2C(=O)C=CC2=O)c([N+](=O)[O-])c1`, the inhibition is 58.9% (active).

Take `c1ccc(-c2nnc(SC3CCCC3)nc2-c2ccccc2)cc1`: the inhibition was -9.1%.

In the case of `COc1ccc(C(=O)N2CCN(Cc3cccc(OC)c3OC)CC2)cc1OC`, the inhibition is -15.2%.

Consider `COc1ccc(C(=O)/C=C/Nc2cccc(Cl)c2Cl)cc1`, for which the inhibition is 3.3%.

Turning to `CCN(CC)c1ccc(NC(=O)c2oc3ccccc3c2C)cc1`, the inhibition is 7.4%.

`O=C(CCc1n[nH]c(=O)[nH]c1=O)N/N=C/c1ccc([N+](=O)[O-])cc1`: the inhibition was -17.4%.

In the case of `CCOc1ccc(-n2c(O)c(C=C3C=CC=N3)c(=O)[nH]c2=O)cc1`, the inhibition is 3%.

As to `CCCCCCOc1ccc(/C=C2/C(=O)ON=C2c2ccccc2)cc1`, the inhibition was 1.2%.

In the case of `Cc1cc(C)c2nc3s/c(=C\c4ccc(N(C)C)cc4)c(=O)n3c2c1`, the inhibition is -22.7%.

On to `N#C/C(=C\c1cn(CC(=O)Nc2ccccc2)c2ccccc12)C(=O)Nc1ccc(F)cc1`, for which the inhibition was 23.2%.

Turning to `O=C1C(=O)N(Cc2ccccc2)C2C=CC=CC12` (configuration not stated), the inhibition is 7.6%.

For `O=C(Nc1cc(Cl)cc(Cl)c1)C1COc2ccccc2O1` (configuration not stated), the inhibition is -3%.

Turning to `CCc1ccc(NC(=O)C(=O)NCCN2CCOCC2)cc1`, the inhibition was 12.8%.

Take `CC1=C(C(=O)Nc2ccc(C)cc2)C(c2ccc([N+](=O)[O-])cc2)NC(=O)N1` (configuration not stated): the inhibition was -6.8%.

Take `COc1ccc(/C=N/NC(=O)C2CC2)c(OC)c1OC`: the inhibition was -32.4%.

For `Cc1cccc(OCCOc2cccc(/C=N/n3cnnc3)c2)c1`, the inhibition is 112% (active).

For `O=C(NCCCn1ccnc1)c1cc2c(ccc3ccccc32)oc1=O`, the inhibition is -14.2%.

On to `Cc1[nH]n(-c2ccc(Cl)cc2)c(=O)c1/C=N/NC(=O)c1ccccc1[N+](=O)[O-]`, for which the inhibition was -37.1%.

On to `COC(=O)c1ccc(/C=N/Nc2nncc(-c3ccccc3)n2)cc1`, for which the inhibition is -34%.

For the molecule `COc1ccc(OC(C)C(=O)NCCc2nc3ccccc3[nH]2)cc1` (configuration not stated), the inhibition is -9.3%.

With `COc1cc(/C=c2\sc3nc4c(C)cc(C)cc4n3c2=O)cc(Br)c1O`, the inhibition was -5.5%.

As to `Cn1/c(=N/N=C/c2cc(Br)ccc2O)sc2ccccc21`, the inhibition is 114% (active).

As for `CCOC(=O)C1=C(O)CSC1=Nc1ccc(F)cc1`, the inhibition is 104% (active).

On to `O=C(Nc1ncc(Br)cc1Br)c1cccc2ccccc12`, for which the inhibition is 101%.

Turning to `Oc1ccc(Br)cc1/C=N/Nc1ccccn1`, the inhibition was -11%.

With `COc1ccc(NC(=O)C2=C(C)NC(=O)NC2c2ccc(OC)cc2)cc1` (configuration not stated), the inhibition was 24.2%.

For the molecule `CCOC(=O)C1=C(O)/C(=C\c2cccc([N+](=O)[O-])c2)SC1=Nc1ccc(OC)cc1`, the inhibition is -20.7%.

On to `CCCCOc1ccc(/C=C2/C=C(c3ccccc3)OC2=O)cc1`, for which the inhibition was 21.2%.

Take `COC(=O)C1=C(C)N=c2s/c(=C\c3cc(OC)c(OC)cc3[N+](=O)[O-])c(=O)n2C1c1ccccc1` (configuration not stated): the inhibition is -6%.

`CCc1cccc(CC)c1NC(=O)c1ccccc1OC`: the inhibition is 2.4%.

With `O=C(O)CCCCCN1C(=O)C(=O)/C(=C(/O)c2ccc(F)cc2)C1c1cccc([N+](=O)[O-])c1` (configuration not stated), the inhibition was 5%.

For `Cc1onc(-c2c(Cl)cccc2Cl)c1C(=O)Nc1sc2c(c1C(N)=O)CCCC2`, the inhibition was -46.5%.

With `O=C(N/N=C/c1ccc(-c2cccc(Cl)c2)o1)c1cccnc1`, the inhibition was -17.2%.

`Cc1ccc2c(c1)C(c1ccccc1[N+](=O)[O-])CC(=O)N2` (configuration not stated): the inhibition is -4.5%.

Take `CC(C)c1ccc(C(=O)NC2CC2)cc1`: the inhibition is 0%.

`COC(=O)C(=C/C=C/N(C)C)C(=O)OC`: the inhibition was -1.7%.

`CC(C)(C)c1cc(Br)ccc1OCC(=O)Nc1ccccc1[N+](=O)[O-]`: the inhibition is -0.7%.

In the case of `O=C1N/C(=N/N=C/c2ccc3c(c2)OCO3)SC1c1ccccc1` (configuration not stated), the inhibition is -3.2%.

Regarding `CCOC(=O)c1c(NC(=O)C23CC4CC(CC(C4)C2)C3)sc(C(=O)Nc2ccccc2OC)c1C`, the inhibition was 120% (active).

Regarding `CC1CCCC(C)C1NC1=C(Cl)C(=O)c2ccccc2C1=O` (configuration not stated), the inhibition was -2.5%.

Consider `COc1ccc(OC)c(/C=C/C(=O)Nc2ccc(N(C)C)cc2)c1`, for which the inhibition is -29.5%.

As for `COc1ccc(N2C(=O)c3cccc4c(NC(CO)(CO)CO)ccc(c34)C2=O)cc1`, the inhibition was -0.7%.

Consider `CCOC(=O)Cc1csc(NC(=O)COc2cc(C)ccc2C(C)(C)C)n1`, for which the inhibition is 5.7%.

Regarding `CCCOC(=O)c1ccc(N=Cc2ccc([N+](=O)[O-])cc2)cc1`, the inhibition was 3.4%.

Turning to `Cc1ccc(S(=O)(=O)NCCNS(C)(=O)=O)cc1[N+](=O)[O-]`, the inhibition is -9.6%.

Consider `COc1ccc(N2C(=O)c3cccc4cccc(c34)C2=O)cc1OC`, for which the inhibition was 7.9%.

Take `C=C(C)COc1ccc2oc(-c3ccccc3)c(C(=O)O)c2c1`: the inhibition was -5.7%.

On to `COc1cccc(N2C(=O)C=CC2=O)c1`, for which the inhibition was 49.6%.

With `CC(=O)N1c2ccc3ccccc3c2C2C=CCC2C1c1ccc(F)cc1` (configuration not stated), the inhibition is -6.5%.

For the molecule `NC(=O)C1CCN(S(=O)(=O)c2ccc3ccccc3c2)CC1`, the inhibition was -3.8%.

Regarding `CCOC(=O)c1c(NC(=O)c2ccc(OC)c(OC)c2)sc(C(=O)Nc2ccc(C)cc2C)c1C`, the inhibition was -18.8%.

With `COc1ccccc1OCCCCOc1c(C)cccc1C`, the inhibition was 27.1%.

Regarding `CCOC(=O)c1ccccc1N/C=C(\C#N)C(=O)NCc1ccccc1`, the inhibition is -12%.

Take `O=C(NN1CCOCC1)c1cccc(F)c1`: the inhibition is -10.6%.

With `COc1ccc(N2C(=O)C3C4C=CC(C4=C(C)C)C3C2=O)c([N+](=O)[O-])c1` (configuration not stated), the inhibition was 4.6%.

With `CC1=C(C(=O)c2ccccc2)C(c2ccc([N+](=O)[O-])cc2)NC(=O)N1` (configuration not stated), the inhibition is -1.5%.

Turning to `Cc1cc(/C=C2/NC(=O)NC2=O)c(C)n1-c1ccc(Cl)cc1`, the inhibition was -8.6%.

Turning to `O=C(c1nn2c(c1Cl)NC(c1ccc(F)cc1)CC2C(F)(F)F)N1CCN(Cc2ccccc2)CC1` (configuration not stated), the inhibition was -2.9%.

On to `Cc1cc(C)c2cccc(NC(=S)NC(=O)c3cccc([N+](=O)[O-])c3)c2n1`, for which the inhibition is -0.4%.

In the case of `COc1ccc(N2C(=O)C3C(C2=O)C2C=CC3C23CC3)cc1` (configuration not stated), the inhibition was -13%.

For the molecule `CC(=O)Nc1ccc(N2C(=O)C3C4C=CC(CC4)C3C2=O)cc1` (configuration not stated), the inhibition is -14%.

On to `COc1ccc(NC(=O)c2cccc(Cl)c2Cl)cc1OC`, for which the inhibition is 1.3%.

In the case of `CCOC(=O)c1c(NC(=O)c2cc(OC)c(OC)c(OC)c2)sc(C(N)=O)c1C`, the inhibition is 1.3%.

Consider `CCOc1cccc2c1NC(C)(C)C(=S)C2=C1SC(C(=O)OC)=C(C(=O)OC)S1`, for which the inhibition is -4.6%.

`CCOC(=O)c1c(NC(=O)c2ccccc2OC)sc(C(=O)Nc2ccccc2F)c1C`: the inhibition is -11.7%.

For the molecule `COc1ccc(/C=C2/SC(=S)N(Cc3ccccc3)C2=O)cc1OC`, the inhibition is -6.8%.

Consider `COc1ccc([N+](=O)[O-])cc1NC(=O)CCc1ccccc1`, for which the inhibition was -10.6%.

For the molecule `Cc1ccc(C)c(NC(=O)CN(c2ccc(F)cc2)S(=O)(=O)c2ccccc2)c1`, the inhibition is -21.2%.

Regarding `Clc1cccc(CN2CCN(C3CCN(Cc4ccccc4)CC3)CC2)c1`, the inhibition was -6.2%.

For the molecule `COc1ccc(C(=O)Nc2ccc3oc(-c4cc(Cl)c(OC)c(Cl)c4)nc3c2)cc1OC`, the inhibition was 45.4%.

`COC(=O)Cn1cc(/C=C2\C(=O)NC(=O)N(c3cc(C)cc(C)c3)C2=O)c2ccccc21`: the inhibition was -5.9%.

For the molecule `C#CCn1cc(/C=C(/C#N)C(=O)Nc2ccc(Cl)cc2)c2ccccc21`, the inhibition is -3.6%.

In the case of `Cc1ccc(-c2ccc(C)cc2N)c(N)c1`, the inhibition is -3%.

With `CC(=O)N(C1=C(Cl)C(=O)c2ccccc2C1=O)c1cccc(Br)c1`, the inhibition was 84.5% (active).

Regarding `Cc1cc(C(=O)N/N=C/c2ccc(Br)c([N+](=O)[O-])c2)n[nH]1`, the inhibition was -1.6%.

Turning to `O=C(CSc1nc2ccccc2c(=O)n1-c1ccccc1)Nc1ccccc1`, the inhibition is -19.9%.

For `O=C(O)c1cc(-c2ccc(/C=N/Nc3ccc(Cl)c(Cl)c3)o2)ccc1Cl`, the inhibition was 89.1% (active).

With `CN(C)CCOC(=O)CCN1C(=O)/C(=C/c2ccc(Cl)cc2Cl)SC1=S`, the inhibition was -1.5%.

Consider `O=[N+]([O-])c1ccc(OCC(O)Cn2cnc3ccccc32)cc1` (configuration not stated), for which the inhibition is 39%.

In the case of `COc1ccc(/C=C2/C(C)=C(C#N)c3nc(N)c(C#N)c(C)c32)cc1OC`, the inhibition is 24%.

On to `COc1ccc(CCNS(=O)(=O)c2cccc([N+](=O)[O-])c2)cc1`, for which the inhibition is 8.5%.
